# Assay results taken from PubChem BioAssay (Tox21).
# Inconclusive results are not listed. A call without a number means that no potency is given here. Calls of active or inactive are those of the source. Unless noted, the call rests on the fitted dose curve; in most records, active means well fitted curve in the direction sought with a large enough effect in the repeat runs; inconclusive means weak or mixed curves; inactive means no such curve, though single readings can be large; an effect the other way counts as inactive or inconclusive.
# Columns and labels:
# [1] = qHTS assay to identify small molecule antagonists of the estrogen related receptor (ERR) signaling pathway - cell viability counter screen (AID 1224818); further: potency means the concentration at half of the fitted maximal effect;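 further: viability measured after 17.5 h of compound exposure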
# Method in brief: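 Cells carrying the ERR pathway reporter were seeded and incubated for 6 hours before compound addition. After a 17.5-hour exposure at 37 C, live-cell protease activity was measured by CellTiter-Fluor fluorescence following 30 minutes of incubation.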
# [2] = qHTS assay to identify small molecule antagonists of the estrogen related receptor (ERR) signaling pathway (AID 1224819; further: nearly all actives have a fitted effect of over 50% in size; further: potency means the concentration at half of the fitted maximal effect)
# Method in brief: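 Compounds dissolved in DMSO were pin-transferred onto ERR cells that had been plated 6 h earlier, and cells were then incubated 18 h at 37 C; signal was luciferase luminescence via One-Glo.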
# [3] = qHTS assay to identify small molecule agonists of the estrogen related receptor (ERR) signaling pathway (AID 1224820); further: potency means the concentration at half of the fitted maximal effect
# Method in brief: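 ERR reporter cells (NTP line) plated 2,000/well, incubated 6 h at 37 C/5% CO2, then pinned with compounds in DMSO and held 18 h at 37 C. One-Glo added; luminescence read after 30 min at room temperature.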
# [4] = qHTS assay to identify small molecule agonists of the estrogen related receptor signaling pathway with the pleiotropic PPARgamma coactivator (PGC) (AID 1224823); further: potency means the concentration at half of the fitted maximal effect
# Method in brief: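 PGC/ERR reporter cells were seeded, rested 6 h at 37 C/5% CO2, then exposed to compounds in DMSO by pin transfer for 18 h at 37 C. Luciferase activity was read as luminescence after One-Glo reagent and 30 min at room temperature.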
# [5] = qHTS assay to identify small molecule antagonists of the estrogen related receptor signaling pathway with the pleiotropic PPARgamma coactivator (PGC) cell viability counter screen (AID 1224822;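 further: series mostly up to about 46 µM; viability read after 17.5 h compound exposure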)
# Method in brief: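 Seed PGC/ERR cells (2,000/well); incubate 6 h at 37 C/5% CO2; pin-transfer compounds in DMSO; incubate 17.5 h at 37 C; add CellTiter-Fluor; after 30 min read fluorescence.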
# [6] = system: estrogen-related receptor alpha (ERRalpha) with PGC-1alpha coactivator, human; test: qHTS assay to identify small molecule antagonists of the estrogen related receptor signaling pathway with the pleiotropic PPARgamma coactivator (PGC) (AID 1224821; calls by dose curve; further: nearly all actives have a fitted effect of over 50% in size; further: potency means the concentration at half of the fitted maximal effect)
# Method in brief: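 Cells engineered for PGC/ERR signalling (line from NTP) were plated 6 h at 37 C/5% CO2, then exposed to DMSO-dissolved compound for 18 h at 37 C. Luciferase activity was read by One-Glo luminescence after 30 min at room temperature.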
SMILES,Potency [1],Potency [2],Potency [3],Potency [4],Potency [5],Potency [6]
CN1C2CCC1CC(OC(c1ccccc1)c1ccccc1)C2 (stereo not drawn),inactive,inactive,inactive,inactive,–,–
Oc1cc(O)cc(/C=C/c2ccc(O)c(O)c2)c1,inactive,inactive,8.41 µM (active),18.1 µM (active),inactive,–
O=C1NC(=O)/C(=C/c2ccc3nccnc3c2)S1,inactive,inactive,inactive,inactive,inactive,–
NC1(C(=O)O)CCc2cc(C(=O)O)ccc21 (stereo not drawn),inactive,inactive,inactive,inactive,inactive,–
C=CC[C@H](N)C(=O)O,inactive,inactive,inactive,inactive,inactive,–
CSc1ccccc1N1CCN(CCCCCC(=O)NC2CCCc3ccccc32)CC1 (stereo not drawn),10.2 µM (active),16.2 µM (active),inactive,inactive,–,–
N[C@H](C(=O)O)[C@H]1C[C@@H]1C(=O)O,inactive,inactive,inactive,inactive,inactive,–
CS(=O)(=O)c1cccc(CNc2nc(Nc3ccc4c(c3)CCC(=O)N4)ncc2C(F)(F)F)c1,inactive,inactive,inactive,inactive,inactive,–
CCCN(CC1CC1)c1nc(C)nc(Nc2c(Cl)cc(Cl)cc2Cl)c1Cl,inactive,inactive,inactive,inactive,inactive,–
N[C@H](CCCP(=O)(O)O)C(=O)O,inactive,inactive,–,inactive,inactive,inactive
O=C(O)CCc1ccc(NCc2cccc(Oc3ccccc3)c2)cc1,inactive,inactive,–,inactive,inactive,inactive
NCCSSCCN,inactive,inactive,–,inactive,inactive,inactive
CCCn1c(=O)c2[nH]c(C3CCCC3)nc2n(CCC)c1=O,inactive,inactive,–,inactive,inactive,inactive
Cn1cnc2c(NCc3ccccc3)nc(NCCO)nc21,inactive,inactive,–,inactive,inactive,inactive
CCCCS(=N)(=O)CC[C@H](N)C(=O)O (stereo partly drawn),inactive,inactive,–,inactive,inactive,inactive
Nc1nc(N)c2nc(CNc3ccc(C(=O)NC(CCC(=O)O)C(=O)O)cc3)cnc2n1 (stereo not drawn),inactive,0.0438 µM (active),–,inactive,inactive,0.0619 µM (active)
O=c1c2ccccc2nc2n1CCc1c-2[nH]c2ccccc12,inactive,inactive,2.28 µM (active),13.3 µM (active),–,–

SMILES,Potency [1],Potency [2],Potency [3],Potency [4],Potency [5],Potency [6]
C[C@](Cc1ccc(O)c(O)c1)(NN)C(=O)O,inactive,inactive,–,inactive,inactive,inactive
O=C(c1ccc2c(c1)OCCO2)N1CCCCC1,inactive,inactive,–,inactive,inactive,inactive
O=C(O)CCCC[C@@H]1CCSS1,inactive,inactive,–,inactive,inactive,inactive
Cc1cn([C@H]2CC(N=[N+]=[N-])[C@@H](CO)O2)c(=O)[nH]c1=O (stereo partly drawn),inactive,inactive,–,inactive,inactive,inactive
Oc1cc2c(cc1O)C(c1ccccc1)CNCC2 (stereo not drawn),inactive,inactive,inactive,inactive,–,–
O=Nc1ccc2oc(=O)ccc2c1,inactive,inactive,–,–,inactive,inactive
CC(C)(C=O)Cc1cc(C(C)(C)C)c(O)c(C(C)(C)C)c1,inactive,inactive,–,inactive,inactive,inactive
COc1ccc(NC(=O)/C=C/c2ccc(Cl)cc2)cc1,inactive,inactive,–,–,inactive,inactive
CC(C)(C)c1onc(OCP(=O)(O)O)c1CC(N)C(=O)O (stereo not drawn),inactive,inactive,–,inactive,inactive,inactive
COc1cc(CNC(=O)CCCCCCC(C)C)ccc1O,inactive,inactive,–,inactive,inactive,inactive
Clc1ccc2c(N3CCN(CCCN4CCN(c5ccnc6cc(Cl)ccc56)CC4)CC3)ccnc2c1,inactive,inactive,inactive,inactive,–,–
C[C@H](NC(=O)/C(C#N)=C/c1ccc(O)c(O)c1)c1ccccc1,inactive,inactive,–,inactive,inactive,inactive
Nc1ncnc2c1ncn2C1CCCO1 (stereo not drawn),inactive,inactive,–,inactive,inactive,inactive
N=c1ccn2c(n1)O[C@H]1C(O)[C@@H](CO)O[C@H]12 (stereo partly drawn),inactive,inactive,–,inactive,inactive,inactive
C[C@@H](c1ncncc1F)[C@](O)(Cn1cncn1)c1ccc(F)cc1F,inactive,inactive,–,inactive,inactive,inactive
O=S(=O)(c1cccc2c(I)cccc12)N1CCCNCC1,inactive,inactive,–,inactive,inactive,inactive
